Assay results reported in PubChem BioAssay.
The source made the active and inactive calls.

Assays:
[1] = compounds binding Alexa647 anti-His antibody – biochemical, small-molecule microarray, 635 nm fluorescence, artefact control for SMM control protein annotation, primary screen (AID 1128); conditions: higher = more signal;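 note: score merges feature fluorescence with signal-to-noise for each printed compound spot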
[2] = tested on: Human papillomavirus type 1a E7 protein (residues 1-88); test: HPV1a E7 small-molecule binders, primary screen, biochemical, small-molecule microarray, residues 1-88, 635 nm (AID 1129); conditions: small-molecule microarray binding, fluorescence 635 nm; higher = more signal
[3] = molecular target: Focal adhesion kinase 1 (Homo sapiens) (UniProt Q05397); test: PTK2 protein binding on printed compound slides – biochemical, small-molecule microarray, 635/667 nm fluorescence, BSA, DTT, primary screen (AID 1130); conditions: 635 nm fluorescence, higher = more signal;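 note: composite of spot emission at 667 nm and signal to noise over triplicate slides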
Sequence of Focal adhesion kinase 1 (Homo sapiens) (Q05397 whole entry, looked up): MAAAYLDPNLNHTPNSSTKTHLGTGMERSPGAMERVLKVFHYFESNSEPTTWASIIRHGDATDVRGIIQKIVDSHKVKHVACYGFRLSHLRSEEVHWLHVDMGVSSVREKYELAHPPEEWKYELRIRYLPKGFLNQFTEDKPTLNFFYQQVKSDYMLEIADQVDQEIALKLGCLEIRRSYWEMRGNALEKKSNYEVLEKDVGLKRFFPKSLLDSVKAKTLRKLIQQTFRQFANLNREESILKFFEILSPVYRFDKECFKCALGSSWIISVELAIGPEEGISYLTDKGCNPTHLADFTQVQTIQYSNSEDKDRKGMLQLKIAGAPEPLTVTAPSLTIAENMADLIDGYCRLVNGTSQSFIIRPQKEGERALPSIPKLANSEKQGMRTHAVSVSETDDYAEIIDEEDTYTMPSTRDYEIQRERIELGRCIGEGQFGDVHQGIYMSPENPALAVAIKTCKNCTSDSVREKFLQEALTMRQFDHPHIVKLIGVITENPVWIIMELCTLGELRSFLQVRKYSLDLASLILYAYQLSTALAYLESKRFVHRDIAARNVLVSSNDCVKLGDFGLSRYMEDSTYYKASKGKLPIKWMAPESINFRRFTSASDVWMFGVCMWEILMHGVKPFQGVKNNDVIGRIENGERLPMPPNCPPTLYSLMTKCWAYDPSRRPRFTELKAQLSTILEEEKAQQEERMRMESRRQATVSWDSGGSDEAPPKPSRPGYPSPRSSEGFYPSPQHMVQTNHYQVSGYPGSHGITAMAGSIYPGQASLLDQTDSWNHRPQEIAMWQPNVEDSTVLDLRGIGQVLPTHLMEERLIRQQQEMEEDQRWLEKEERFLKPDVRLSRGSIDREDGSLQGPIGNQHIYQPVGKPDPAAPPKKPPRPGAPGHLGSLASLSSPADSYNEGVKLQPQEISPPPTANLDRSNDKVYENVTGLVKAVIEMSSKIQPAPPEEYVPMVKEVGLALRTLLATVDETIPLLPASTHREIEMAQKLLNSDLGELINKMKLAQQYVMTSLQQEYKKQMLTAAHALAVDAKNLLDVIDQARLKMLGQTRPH

[4] = tested on: Fibrinogen (Alexa647-labelled); test: Alexa647-fibrinogen binding to printed small molecules – biochemical, small-molecule microarray, 635/667 nm fluorescence, artefact control for SMM control-protein annotation, profiling panel (AID 1131); conditions: fibrinogen-A647 binding fluorescence, higher = more signal;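 note: z-score merges 667 nm fluorescence with per-spot signal-to-noise over triplicate slides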
[5] = molecular target: Follistatin (Homo sapiens) (UniProt P19883); test: FST protein binding to printed compounds – biochemical, small-molecule microarray, 635/667 nm fluorescence, primary screen (AID 1132); conditions: 635 nm fluorescence, higher = more signal
Sequence of Follistatin (Homo sapiens) (P19883 whole entry, looked up): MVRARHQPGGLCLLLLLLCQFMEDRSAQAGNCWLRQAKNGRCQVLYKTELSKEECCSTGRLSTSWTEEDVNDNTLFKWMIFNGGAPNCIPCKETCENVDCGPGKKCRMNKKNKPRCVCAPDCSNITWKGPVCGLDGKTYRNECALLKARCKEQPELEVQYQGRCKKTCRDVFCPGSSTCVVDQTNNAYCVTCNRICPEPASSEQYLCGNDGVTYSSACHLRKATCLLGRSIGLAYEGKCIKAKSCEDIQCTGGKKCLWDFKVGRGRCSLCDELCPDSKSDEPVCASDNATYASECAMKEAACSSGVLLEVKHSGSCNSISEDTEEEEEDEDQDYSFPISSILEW

[6] = molecular target: Fibroblast growth factor 2 (Homo sapiens) (UniProt P09038); test: basic fibroblast growth factor binding to printed compounds – biochemical, small-molecule microarray, 635/667 nm fluorescence, primary screen (AID 1133); conditions: FGF2, fluorescence 635/667, higher = more signal
Sequence of Fibroblast growth factor 2 (Homo sapiens) (P09038 whole entry, looked up): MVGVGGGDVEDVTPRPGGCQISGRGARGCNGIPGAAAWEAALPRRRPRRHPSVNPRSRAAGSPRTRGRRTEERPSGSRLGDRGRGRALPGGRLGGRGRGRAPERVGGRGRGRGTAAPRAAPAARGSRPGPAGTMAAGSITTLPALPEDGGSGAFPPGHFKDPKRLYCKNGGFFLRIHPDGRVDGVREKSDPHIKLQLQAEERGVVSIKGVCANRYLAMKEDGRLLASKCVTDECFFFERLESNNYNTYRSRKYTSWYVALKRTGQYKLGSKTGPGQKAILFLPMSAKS

[7] = JC-1 mitochondrial potential readout, lung cancer cells – cell-based, A549, JC-1 fluorescence, basal, 24 h, 100 nL, profiling panel (AID 1138); conditions: higher = more signal;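 note: A549 lung adenocarcinoma cells under basal conditions with no added stimulus; test concentration not given here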
Lefty1 = Lefty1 protein binding to printed compounds – biochemical, small-molecule microarray, 635/667 nm fluorescence, primary screen (AID 1139); conditions: fluorescence 635/667, higher = more signal
[8] = tested on: wheat germ agglutinin (Triticum aestivum), Alexa647-labelled; test: Alexa647-WGA lectin binding to printed small molecules – biochemical, small-molecule microarray, 635/667 nm fluorescence, artefact control for SMM control-protein annotation, profiling panel (AID 1140); conditions: WGA-A647 binding, 635 nm fluorescence, higher = more signal;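 note: score merges 667 nm feature emission with signal to noise over triplicate slides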
[9] = molecular target: Luciferin 4-monooxygenase (Photinus pyralis) (UniProt P08659); test: inhibition of purified Photinus pyralis luciferase – biochemical, luminescence, purified enzyme, 2006 set, primary screen (AID 1141); conditions: purified firefly luciferase, SteadyGlo luminescence, 30 min; higher = more signal, called active from +8 up or from −8 down;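 note: cell-free assay with purified firefly luciferase at 100 ng per well in PBS; test concentration not given here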
Sequence of Luciferin 4-monooxygenase (Photinus pyralis) (P08659 whole entry, looked up): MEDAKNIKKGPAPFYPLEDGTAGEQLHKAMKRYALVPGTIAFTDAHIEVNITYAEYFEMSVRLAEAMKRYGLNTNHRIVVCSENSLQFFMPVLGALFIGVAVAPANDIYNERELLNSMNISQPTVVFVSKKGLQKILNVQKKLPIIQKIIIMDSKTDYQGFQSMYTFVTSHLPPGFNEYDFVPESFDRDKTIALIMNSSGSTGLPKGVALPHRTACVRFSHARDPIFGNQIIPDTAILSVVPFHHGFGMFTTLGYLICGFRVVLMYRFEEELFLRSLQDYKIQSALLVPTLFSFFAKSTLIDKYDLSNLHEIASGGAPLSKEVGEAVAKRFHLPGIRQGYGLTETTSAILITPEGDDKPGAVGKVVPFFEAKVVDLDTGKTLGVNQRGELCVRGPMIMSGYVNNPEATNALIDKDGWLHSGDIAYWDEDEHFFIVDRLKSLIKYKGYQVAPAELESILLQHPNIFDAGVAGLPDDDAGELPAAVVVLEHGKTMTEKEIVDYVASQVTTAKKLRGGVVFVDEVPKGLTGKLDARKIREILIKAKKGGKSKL

SMILES	composite z-score [1]	composite z-score [2]	composite z-score [3]	composite z-score [4]	composite z-score [5]	composite z-score [6]	z-score [7]	composite z-score (Lefty1)	composite z-score [8]	z-score [9]
O=C1NC(=O)C2C1C=CC(C(O)C=Cc1ccc([N+](=O)[O-])cc1)N2Nc1ccc(Cl)cc1Cl (stereo not given)	1.72	1.11	0.0716	0.646	1.04	-0.18	0.408	-0.443	0.957	-3.39 (inactive)
COC(=O)[C@@]1(Cc2ccccc2)[C@H]2c3cc(C(=O)N4CCCC4)n(Cc4ccc(O)c(OC)c4)c3C[C@H]2CN1C(=O)c1ccccc1	0.882	1.27	0.553	-0.685	0.284	-0.638	1.15	-0.0456	0.504	1.04 (inactive)
C#CCN1[C@@H](Cc2ccc(O)cc2)C(=O)O[C@H](Cc2ccccc2)[C@@H]1/C=C/C1CC1	-0.0341	-0.521	-0.102	0.123	0.623	0.571	-1.76	0.165	-0.202	-0.407 (inactive)
COCCOC(=O)N1C(=O)[C@@]2(c3ccccc31)[C@H](C(=O)N1CCCCCCC1)[C@H]1C(=O)O[C@H](c3ccccc3)[C@H](c3ccccc3)N1[C@@H]2c1ccc(OCCO)cc1	3.77	1.35	4.71	1.04	1.58	1.88	-1.35	1.91	1.74	-0.255 (inactive)
N#Cc1ccc(C(O)C2C=CC3C(=O)N(c4ccccc4)C(=O)C3N2Nc2ccccc2F)cc1 (stereo not given)	2.59	1.05	0.152	0.97	0.269	0.191	0.0535	0.284	0.144	1.79 (inactive)
O=C1OCCC=C[C@H]2OC34C=CCN(Cn5nnc6ccccc65)C(=O)[C@H]3N(CCO)C(=O)[C@@H]4C12 (stereo not given in full)	-0.459	-0.566	-0.225	-0.934	-0.851	-1.3	-0.758	-1.31	0.522	0.612 (inactive)
C=CCC(OC(C)=O)[C@@H]1[C@@H](N(Cc2ccc(-c3cccc(C(F)(F)F)c3)o2)C(=O)Cc2ccc(OC)cc2)c2cc(OCCCO)ccc2N1C(=O)c1ccc2ccccc2c1 (stereo not given in full)	-0.448	-0.811	-0.198	-1	0.776	-0.522	-0.322	0.199	-0.145	0.535 (inactive)
C=C[C@H](C)[C@@H](OC(=O)Nc1ccc(SC)cc1)c1ccc(O)c2ccccc12	3.14	1.24	0.183	0.294	1.37	1.54	-1.7	1.1	0.108	-2.61 (inactive)
C=C(CCCC)C(=O)CC[C@H](OC(=O)c1cccnc1)c1ccc(OCCO)cc1	0.631	0.474	0.819	0.0895	0.131	0.476	1.15	-0.205	0.955	-1.91 (inactive)
[N-]=[N+]=Nc1ccccc1[C@H]1OC(c2ccc(OCCCO)cc2)=N[C@@]1(CCS(=O)(=O)c1ccccc1)C(=O)NCc1ccccc1	1.18	1.24	0.341	1.04	1.34	0.694	0.727	0.152	0.697	-7.61 (inactive)
COCCOC(=O)N1C(=O)[C@@]2(c3ccccc31)[C@H](C(=O)N1CCc3cc(OC)c(OC)cc3C1)[C@H]1C(=O)O[C@H](c3ccccc3)[C@H](c3ccccc3)N1[C@@H]2c1ccc(O)cc1	2.07	1.18	0.381	0.864	1.09	1.26	0.674	0.788	0.74	-5.57 (inactive)
CCOC(=O)C1=CC[C@@H](c2ccc(C(F)(F)F)cc2)N(S(=O)(=O)c2ccc(C)cc2)[C@H]1c1ccccc1	2.1	1.21	0.81	0.955	0.377	-0.149	-1.9	0.0777	1.22	0.849 (inactive)
CN1C(=O)C2C=CC(C(O)c3ccc(F)cc3)N(N(c3ccccc3)c3ccccc3)C2C1=O (stereo not given)	0.202	0.619	0.0202	-1.13	0.605	-0.615	0.351	-0.128	0.296	0.0492 (inactive)
CC(=O)Nc1cc(Br)ccc1C(=O)NCc1ccccc1	0.69	0.6	0.265	0.402	-0.0708	-0.327	2.26	-0.285	0.674	-0.65 (inactive)
[N-]=[N+]=Nc1ccccc1C[C@]1(C(=O)NCc2ccccc2)N=C(c2ccc(OCCCO)cc2)O[C@H]1c1ccccc1N=[N+]=[N-]	1.88	1.16	0.414	1	0.547	-0.165	1.08	0.376	0.824	-3.77 (inactive)
Cc1ccc(S(=O)(=O)N2C[C@@H](C(=O)O)[C@H](Sc3ccccc3)C[C@H]2c2ccccc2)cc1	0.617	1.23	1.07	1.06	0.999	-0.194	-0.0335	0.697	1.03	1.88 (inactive)

SMILES	composite z-score [1]	composite z-score [2]	composite z-score [3]	composite z-score [4]	composite z-score [5]	composite z-score [6]	z-score [7]	composite z-score (Lefty1)	composite z-score [8]	z-score [9]
CC(C)=CCCC(C)=CC(O)C1C=CC2C(=O)N(c3ccccc3)C(=O)C2N1Nc1ccc(C(C)C)cc1 (stereo not given)	0.491	1.22	0.526	0.998	1.12	-0.373	0.0344	0.262	1.03	0.43 (inactive)
O=C1O[C@@H](c2ccccc2)[C@@H](c2ccccc2)N2[C@@H](c3ccc(OCCO)cc3)[C@]3(C(=O)Nc4ccc(C#CCCO)cc43)[C@@H](C(=O)NC[C@H](O)c3ccccc3)[C@H]12	0.797	1.17	0.947	0.668	1.34	1.01	0.225	0.958	0.356	-1.15 (inactive)
CC(=O)NCCCC[C@@H]1NC(=O)[C@H]2C[C@@H](C(=O)O)[C@@H](c3ccc(O)cc3)N2C1=O	2.26	1.21	0.626	0.584	1.32	1.67	-0.738	1.45	0.478	-3.39 (inactive)
CCCCN1CC=CC23O[C@@H]4C=CCCOC(=O)C4[C@H]2C(=O)N(CCCCCO)[C@@H]3C1=O (stereo not given in full)	1.88	-0.306	0.779	-0.905	-0.592	-0.437	0.976	-0.0266	0.0604	-0.469 (inactive)
CCOC(=O)[C@H]1C/C=C/C[C@H](C(=O)OCC)C(=O)O[C@H]2[C@@H](OC)O[C@H](CO)[C@@H](OC(=O)c3ccc(Br)cc3)[C@@H]2OC1=O	0.272	0.189	0.143	0.223	1.06	1.06	2.47	0.31	0.329	-0.0361 (inactive)
[N-]=[N+]=Nc1ccccc1[C@H]1OC(c2ccc(OCCCO)cc2)=N[C@@]1(Cc1ccccc1)C(=O)N1CCOCC1	2.22	1.21	0.68	0.974	1.38	1.66	-0.254	0.511	1.09	-5.58 (inactive)
[N-]=[N+]=Nc1ccccc1C[C@@]1(C(=O)N2CCCCC2)N=C(c2ccc(OCCCO)cc2)O[C@@H]1c1ccccc1	1.63	1.2	0.98	0.95	0.72	0.11	1.13	-0.322	1.31	-2.98 (inactive)
C=CCN1C(=O)[C@]2(Cc3ccccc3)N=C(c3ccc(OCCCO)cc3)O[C@@H]2c2ccccc21	3.16	1.2	0.145	0.548	1.37	1.56	1.59	0.816	0.663	-6.95 (inactive)
CC(C)OC(=O)C=C1C[C@@H](c2cccc(Cl)c2)O[C@@H](c2cccc(Cl)c2)O1	1.72	0.824	0.526	-0.105	-0.545	-0.122	-0.143	-1.1	0.751	0.924 (inactive)
COc1ccc(C(=O)Nc2ccc(CN3C(=O)[C@]4(O[C@H](CC(=O)N5CCC[C@H]5CO)[C@@H]([Si](C)(C)c5ccc(OC)cc5)[C@@H]4C)c4ccccc43)cc2)cc1	1.91	1.15	0.297	0.81	1.06	1.44	0.195	0.942	0.601	-1.08 (inactive)
CC[C@@H]1C=C(C(=O)O)[C@H](c2cccc3ccccc23)N1S(=O)(=O)c1ccc(C)cc1	1.18	1.11	1.39	0.159	0.414	0.108	-0.345	-0.103	0.302	1.46 (inactive)
O=C1C2C=CC(C(O)c3ccc(-c4ccccc4)s3)N(Nc3ccccc3)C2C(=O)N1c1ccccc1 (stereo not given)	2.17	1.25	0.473	0.974	0.899	-0.413	0.267	-0.28	0.807	0.192 (inactive)
CN(C)CCCCCCNC(=O)[C@@H]1C[C@@H]2C(=O)N[C@@H](CCCC[N+](C)(C)C)C(=O)N2[C@@H]1c1ccc(O)cc1	0.486	-0.396	0.678	-0.335	0.82	0.825	-0.147	0.798	0.427	-0.882 (inactive)
C=CCN(Cc1ccccc1)C(=O)C(c1cccs1)N(C(=O)/C=C\C(=O)O)c1ccc(CCOCCO)cc1 (stereo not given)	-0.709	-0.755	-0.618	-1.23	-1.32	-0.78	1.37	-1.16	-1.01	-3.88 (inactive)
NCCCCCCNC(=O)[C@H]1C[C@H]2C(=O)N[C@@H](Cc3ccccc3)C(=O)N2[C@H]1c1cccc(OCCO)c1	0.786	0.248	0.376	0.72	1.08	-0.044	0.481	0.0358	0.961	0.0326 (inactive)
